Screening results from PubChem.
IDH1 R132H inh: inhibitors of human mutant IDH1 R132H. IDH1-R132H enzyme, NADPH consumption, diaphorase/resazurin fluorescence. Potency, µM (series often up to 76.6 µM), without a hit: at the top dose activity change, negative = inhibition, hits mostly inhibitors. 390,000 tested, 0.093% active; also: nearly all actives have a fitted effect of over 65% in size
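IDH1-R132H (0.5 ug/mL dispensed) in pH 7.5 Tris buffer was preincubated 30 min with compound, then given a substrate mix of 0.016 mM NADPH and 2 mM alpha-KG for 80 min at room temperature; remaining NADPH was read by diaphorase/resazurin fluorescence.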
PLK1 PBD inh: PLK1 (human) polo-box domain binding inhibition. 360,000 tested, 2.8% active. Potency, µM, for inactives: max response, negative = inhibition, actives largely listed as inhibitors. Plk1 PBD binding of FITC phosphopeptide, fluorescence polarization. P53350; also: series mostly up to about 57 µM; nearly all actives have a fitted effect of over 65% in size
TrxR1 substrate: substrates of rat thioredoxin reductase 1 | purified TrxR1 substrate turnover, NADPH consumption readout | Potency, µM (top dose mostly 114 µM), inactives show at the highest dose activity change, negative = substrate turnover | 390,000 tested, 0.01% active | AID 588456; also: nearly all actives have a fitted effect of over 50% in size
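Rat TrxR1, dispensed at 90 nM, was prereduced with 400 uM NADPH (final) for 5 min at ~22 deg C, then incubated with compound 15 min before 400 uM selenite. A first-read NADPH fluorescence drop versus no-compound background flagged substrates.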
rTrxR1 inhibitor: rat TrxR1 inhibition | O89049 | recombinant rTrxR1, NADPH fluorescence consumption, selenite substrate | Potency, µM (series often up to 114 µM), without a hit: at the highest dose activity change, negative = inhibition, hits mostly inhibitors | 390,000 tested, 1% active; also: nearly all actives have a fitted effect of over 65% in size
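Rat TrxR1 (90 nM in the dispensed reagent) was pre-reduced with 400 uM NADPH for 5 min at room temperature, then incubated with compound for 15 min. After 400 uM selenite was added, NADPH fluorescence (Ex 340/Em 450 nm) was followed for 8 min.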
Sfp PPTase inh: inhibitors of Bacillus subtilis Sfp phosphopantetheinyl transferase | Q9F4F7 | Biochemical Sfp PPTase activity, qHTS | Potency, µM, for inactives: largest response in the series, negative = inhibition, usual class: inhibitors | 310,000 tested, 3.5% active | AID 1490;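 also: the enzyme is Sfp with the accession as filed and its product quenches rhodamine fluorescence; 0% = enzyme reaction without inhibitor and -100% = no enzyme wells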
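Fluorescence-quenching assay with 15 nM Sfp, 5 uM rhodamine-CoA and 12.5 uM BHQ-2-labelled ybbR peptide in pH 7.6 Hepes/MgCl2 buffer. Enzyme was pre-incubated with compound for 15 min at room temperature. Rate was taken from the 30-min fluorescence change (525/598 nm).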
VDR inhibitor: inhibitors of human vitamin D receptor | Potency, µM, for inactives: max response, negative = inhibition, hits mostly inhibitors | VDR-SRC2-3 peptide fluorescence polarization, 2 h | 400,000 tested, 0.93% active | P11473 | AID 504847
Target sequence (P11473 whole entry, looked up): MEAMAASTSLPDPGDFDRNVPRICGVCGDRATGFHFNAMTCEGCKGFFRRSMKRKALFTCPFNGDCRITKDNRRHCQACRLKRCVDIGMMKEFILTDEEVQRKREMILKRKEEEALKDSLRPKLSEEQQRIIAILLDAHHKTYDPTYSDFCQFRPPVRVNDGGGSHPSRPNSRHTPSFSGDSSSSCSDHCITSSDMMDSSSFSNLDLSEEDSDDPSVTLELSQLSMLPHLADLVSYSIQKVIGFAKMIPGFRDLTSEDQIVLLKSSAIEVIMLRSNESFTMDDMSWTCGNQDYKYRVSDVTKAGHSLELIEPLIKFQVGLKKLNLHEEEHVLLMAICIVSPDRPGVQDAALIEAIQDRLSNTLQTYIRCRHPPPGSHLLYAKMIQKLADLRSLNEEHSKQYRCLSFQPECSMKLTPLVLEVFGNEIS
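Compounds are added to VDR with labelled SRC2-3 coactivator peptide and held 2 h at room temperature. Inhibition of the VDR–peptide interaction is then read as a change in fluorescence polarization.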
Active calls of the source: *; u = inconclusive; x = no result shown; [ ] = dose if it differs, or a comment. Only some compounds are listed: those with a hit (about 5.2% of all), similar ones and a draw of the others. Calls follow the shape of the dose curve; as a rule, active = well fitted curve in the direction sought with a large enough effect; inconclusive = small, poorly fitted or top-dose-only effect, or another doubt; inactive = no such curve, though single readings can be large; an effect the other way counts as inactive or inconclusive. Unless noted, % is scaled to controls: 0 for no effect and ±100 for the full control effect; potency is read from the fitted curve at half-maximal effect.

SMILES	IDH1 R132H inh	PLK1 PBD inh	TrxR1 substrate	rTrxR1 inhibitor	Sfp PPTase inh	VDR inhibitor
COc1ccc(Br)cc1C(=O)NC(=S)Nc1ccc(Cl)c(C(=O)O)c1	-13.9%	11.9µM*	-2.0%	-14.0%	44.7µM*	-7.1%
CCn1ncc(NC(=S)Nc2ccc3c(c2)OCO3)c1C(N)=O	-10.6%	-16.2%	-14.7%	-31.7%	56.2µM*	3.6%
O=C(CCN1CCN(S(=O)(=O)c2cccc([N+](=O)[O-])c2)CC1)Nc1ccccc1F	-1.9%	26.7µM*	-0.9%	0.2%	5.4%	-26.8%
CC(C)C[C@@H](CNCC(=O)[C@H](Cc1c[nH]c2ccccc12)NC(=O)c1[nH]cnc1C(=O)N[C@@H](C)CN)NC(=O)c1nc[nH]c1C(=O)N[C@@H](CC(=O)O)C(=O)O	-3.6%	26.7µM*	-5.3%	-8.9%	x	u
O=C(/C=C/c1cccc(OCc2ccccc2)c1)c1cccnc1	1.2%	-19.1%	0.0%	u	50.1µM*	39.8µM*
COc1cccc(Cn2c(=O)n(CC3CCC(C(=O)N4CCCCC4)CC3)c(=O)c3sccc32)c1 (stereo not drawn)	-19.1%	x	-6.1%[57.1 µM]	2.1%[57.1 µM]	x	7.2%
COC(=O)[C@@]1(C)[C@H]2C(=O)N(Cc3ccccc3)C(=O)[C@H]2[C@H]2CN=C(SCC(=O)c3ccccc3)N21	-2.5%[38.3 µM]	u	-1.9%	60.1%	x	20µM*
COc1ccc(S(=O)(=O)c2c(O)c3ccc(C(=O)Nc4ccc(F)cc4)cc3[nH]c2=O)cc1	-6.4%	29.9µM*	-8.7%	3.2%	29.6%	u
COc1ccc(NC(=O)CSc2nnc(-c3ccc(F)cc3)o2)cn1	-1.1%	-4.6%	5.4%	25.6%	x	-1.0%
O=C1CN(S(=O)(=O)c2ccccc2Cl)CCN1	2.0%	15µM*	-10.9%	-9.6%	x	-13.8%
COc1ccc(NC(C)=O)cc1S(=O)(=O)N1CCn2cccc2C1C (stereo not drawn)	-9.3%	-1.9%	-10.8%	50.1µM*	x	-3.6%
CC(C)(C)n1ncc2c(=O)n(Cc3ccc(Cl)c(SC(F)(F)F)c3)cnc21	x	x	-6.8%	2.2%	x	x
COc1cccc(/C=C2\SC(=S)N(CCC(=O)Nc3ccc(O)cc3)C2=O)c1	3.4%	-7.0%	-1.1%	19.5%	2.6%	1.4%
S=c1[nH]nc2n1CCCN2	0.6%	29.9µM*	-3.2%[57.1 µM]	3.6%[57.1 µM]	14.5%	-2.4%
O=C(Cn1cnc2c(OCc3ccccc3)ncnc21)NCc1ccccc1	-4.8%	23.8µM*	-3.5%	16.5%	x	u
CCOC(=O)c1nc(C)sc1-c1ccnn1S(=O)(=O)c1ccccc1C(F)(F)F	7.5%	0.8%	2.8%	17.4%[57.1 µM]	50.1µM*	3.4%
COc1ccc(-c2sc3ccc(-c4ccc5c(c4)OCO5)cc3c2-c2ccc(OC)nc2)cc1	1.1%	-23.6%	3.8%	12.5%	x	-6.3%
O=C(CNC1C(=O)Nc2ccccc21)Sc1ccccc1 (stereo not drawn)	0.0%	-21.2%	3.3%	9.1%	-10.6%	-7.5%
CC1(C)CC(=O)C2=C(C1)NC(SCC(N)=O)=C(C#N)C21CCCCC1	12.8%	-17.2%	11.3%[57.1 µM]	5.6%	-13.8%	1.0%
Cc1ccc2c(Br)cc(Br)c(O)c2n1	x	x	x	x	u	-3.0%
COc1cc(OC)nc(-n2ncc(Br)c(Br)c2=O)n1	2.4%	u	5.6%	3.55µM*	4.1%	-22.4%
O=C(Nc1ccccc1)Nc1cccc2nsnc12	15.1%	-6.4%	-1.7%[57.1 µM]	-0.9%[57.1 µM]	63.1µM*	0.9%
Cc1ccnc2c(Cl)cccc12	x	x	3.7%	24.1%	x	x
COC(=O)c1c(NS(=O)(=O)c2ccc3ccccc3c2)sc2c1CCCC2	0.0%	23.8µM*	-9.0%	u	-7.8%	10.8%
Cc1cccc(C)c1NC(=O)Cn1c(=O)n(CCC(=O)NCc2ccccc2Cl)c(=O)c2sccc21	x	x	-0.4%	6.8%	x	31.3%
SMILES	IDH1 R132H inh	PLK1 PBD inh	TrxR1 substrate	rTrxR1 inhibitor	Sfp PPTase inh	VDR inhibitor
O=C(CN1CCc2ccccc2C1)c1cccs1	2.1%	-18.2%	12.6%[57.1 µM]	8.8%[57.1 µM]	56.2µM*	-11.5%
COc1cccc2c1C(=O)c1c(O)c3c(c(O)c1C2=O)CC(O)(C(C)=O)CC3OC1CC(O)C(O)C(C)O1 (stereo not drawn)	-5.3%	9.47µM*	8.5%[57.1 µM]	22.7%[11.4 µM]	x	-12.2%
COc1ccc(N2C(N)=C(C#N)C(c3cccnc3)C3=C2CC(C)(C)CC3=O)cc1 (stereo not drawn)	8.2%	-20.1%	9.7%[57.1 µM]	u	11.0%	-1.6%
O=C1NN(c2cccc(Br)c2)C(=O)/C1=C\c1ccccc1	-0.8%	1.5µM*	u	11.2µM*	79.4µM*	u
OC(c1ccccc1)C(NCc1ccccc1)c1ccccc1 (stereo not drawn)	-4.2%	-5.0%	x	x	x	x
CCC1=NC(c2ccc(OC)c(OC)c2)N(O)C1(C)C (stereo not drawn)	-5.2%	29.9µM*	3.4%	25.4%	-7.0%	-18.6%
CC(C)Oc1cc(F)ccc1-c1cc(C(=O)NCCCn2ccnc2)[nH]n1	x	-13.2%	x	x	x	x
CC(C)(C)c1ccc(C(=O)NCC(=O)OCc2cc(=O)n3nc(C4CC4)sc3n2)cc1	-13.0%	x	1.8%[57.1 µM]	11.6%[57.1 µM]	x	-3.2%
COc1ccc(OC(=O)c2ccc3nsnc3c2)cc1	5.2%	-12.7%	-1.3%[57.1 µM]	16.2%[57.1 µM]	-6.9%	-2.4%
O=[N+]([O-])c1cnc2ccccc2c1	9.9%	-14.1%	0.9%[57.1 µM]	-13.7%[57.1 µM]	19.3%	-4.5%
Cc1ccc(-c2csc3nc(C)n(-n4cccc4)c(=O)c23)o1	0.7%	-13.6%	4.6%	u	56.2µM*	9.8%
Cc1cccc(C)c1NC(=O)CN1C(=O)S/C(=C\c2cccn2-c2cccc(C(=O)O)c2)C1=O	-1.8%	42.3µM*	-3.9%	-15.7%	-16.8%	-15.6%
O=C(CSc1nn(-c2ccc(Cl)cc2)c(=S)s1)NCC1CCCO1 (stereo not drawn)	0.5%	-0.5%	4.7%	11.5%	-6.1%	-11.5%
O=C1CC(N2CCC(Cc3ccccc3)CC2)C(=O)N1CCc1ccccc1 (stereo not drawn)	5.0%	-9.0%	0.5%	31.6µM*	56.2µM*	-2.1%
CSCCC(N)C(=O)NC(CC(C)C)C(=O)NC(Cc1ccccc1)C(=O)O (stereo not drawn)	x	x	x	x	-10.3%	7.1%
CCC(C)[C@H](NC(=O)NCCC1=CCCCC1)C(=O)OC (stereo partly drawn)	0.6%	-11.4%	-2.4%	3.9%	3.4%	-2.6%
CSCc1ccc(C(=O)NCCSc2ccc(Br)cc2)cc1	3.4%	-24.2%	-17.6%	-9.3%	19.9%	-11.4%
CC1CCN(S(=O)(=O)c2ccc3c(c2)N(CC(=O)NCc2cccnc2)C(=O)CS3)CC1	-7.9%	26.7µM*	-0.4%	15.0%	-4.3%	u
